About 79,000 compounds went through this panel and 15% of them were active in at least one assay; those are over-represented in the sample as a whole. A number with no mark means an inactive call. The source made the active and inactive calls. No stated cut-off is given here; in the data, active means growth inhibition above about 70%; inactive means the rest.
What was measured:
[1] = NCI Yeast Anticancer Drug Screen. Data for the rad50 strain (AID 155);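 further: 0% = growth of vehicle-only cultures of the same strain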; details: S. cerevisiae rad50 strain growth inhibition; at 50.0 µM; active compounds read high
Outline: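 Genetically altered yeast (DNA repair pathway); compound treatment; growth inhibition vs vehicle ctrl.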

[2] = NCI Yeast Anticancer Drug Screen. Data for the mec2-1 strain (AID 157); details: S. cerevisiae mec2-1 strain, at 50.0 µM, active compounds read high
Outline: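 Vehicle-treated cultures served as reference for growth inhibition of compound-exposed mec2-1 yeast.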

[3] = NCI Yeast Anticancer Drug Screen. Data for the sgs1 mgt1 strain (AID 161);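 further: 0% = growth of cultures given vehicle only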; details: S. cerevisiae sgs1 mgt1 strain, at 50.0 µM, active compounds read high
Outline: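 Genetically altered yeast, compound exposure, growth inhibition relative to vehicle.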

[4] = NCI Yeast Anticancer Drug Screen. Data for the cln2 rad14 strain (AID 165);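 further: 0% = growth equal to vehicle treated cultures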; details: S. cerevisiae cln2 rad14 strain, at 50.0 µM, active compounds read high
Outline: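 Each compound was tested on cln2 rad14 yeast. Inhibition of growth was calculated against vehicle-exposed controls.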

[5] = NCI Yeast Anticancer Drug Screen. Data for the bub3 strain (AID 167); details: S. cerevisiae bub3 mutant strain, at 50.0 µM, active compounds read high
Outline: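 Yeast carrying a defined mutation is treated with each compound, and growth is compared with that of vehicle-exposed cells to give inhibition.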

[6] = NCI Yeast Anticancer Drug Screen. Data for the mlh1 rad18 strain (AID 175); details: S. cerevisiae mlh1 rad18 strain growth inhibition; at 50.0 µM; active compounds read high
Outline: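 Vehicle-treated cultures served as the reference for growth inhibition in a yeast strain carrying DNA damage repair alterations exposed to each compound.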

| SMILES | growth inhibition [1] | growth inhibition [2] | growth inhibition [3] | growth inhibition [4] | growth inhibition [5] | growth inhibition [6] |
| --- | --- | --- | --- | --- | --- | --- |
| CC(=O)NC(CC(=O)O)C(=O)Nc1ccccc1 (stereo not drawn) | 13.8% | 36.8% | 16.6% | 13.6% | 8.9% | 13.4% |
| O=C1NN2CCN=C2c2ccccc21 | -60.5% | -30% | -22.7% | -16.4% | -6.5% | -16.4% |
| NC(=O)c1cc[n+](-c2ccc([N+](=O)[O-])cc2[N+](=O)[O-])cc1 | 19.2% | 0.45% | 27.2% | 34.6% | 19.2% | 56.5% |
| S=C(NCc1cccnc1)Nc1ccc(Cl)c(Cl)c1 | 26.8% | 13.3% | 27.9% | 5.85% | 27.6% | 13.7% |
| O=c1ccc(-c2ccccc2)n[nH]1 | -25.4% | -0.2% | -28.3% | 5% | -25.8% | -23.9% |
| Cc1cccc(C(=O)c2ccccc2Cc2cccc3ccccc23)c1C | 5.1% | -6.8% | 7.2% | -6.45% | 9.5% | -15.5% |
| COc1c(C)c(C)c(OC(C)=O)c(C)c1COC(C)=O | 53.9% | 23.8% | 33.2% | 25.6% | 42.9% | 64.7% |
| O=C1C2=C(Nc3cc([N+](=O)[O-])ccc3N2)OC1c1ccc(Cl)cc1Cl (stereo not drawn) | -2.35% | 23.4% | 5.2% | 10.7% | -7% | 13.2% |
| Cc1ccc(S(=O)(=O)/N=[N+](\[O-])c2ccc(N(C)C)cc2)cc1 | -32.4% | -3.35% | -7.55% | -35.7% | -7.8% | -3.35% |
| O=S(/N=C/c1ccccc1)c1ccc(Cl)cc1 (stereo not drawn) | -7.6% | 4.5% | 12.4% | 13.9% | 9.4% | 13% |
| CCOC(=O)Cc1cc(C)c2ccccc2n1 | -7.75% | -5.65% | 4.3% | -19.6% | -9.4% | 7.45% |
| Nc1nc(N)nc(-c2ccco2)n1 | -15.1% | -6.6% | -27.1% | -81.8% | -0.85% | -5.2% |
| C/C(=N\Nc1ccc([N+](=O)[O-])cc1)C(=O)N(C)Nc1ccccc1 | -6% | -54.2% | -38% | -5.7% | -59.7% | -5.4% |
| Cc1cc(=O)oc2ccccc12 | 8.8% | 0.6% | 10.9% | -3.1% | 4.6% | 1.55% |
| Cc1n[nH]c(=S)n1NC=O | -12.3% | -6.3% | -4.7% | -20.2% | -4.95% | -15.8% |
| c1ccc(Cn2c(-c3ccccc3)c[n+]3ccccc23)cc1 | -11.4% | -10.1% | 5.35% | -49.4% | 10.3% | -6.4% |
| C=CCNC(=S)N/C=C(/C#N)C(=O)OC | 1.85% | -9.75% | -16.5% | 21.6% | -8% | 15.7% |
| CCCC(CCO)(CCO)c1ccccc1 | 16.6% | -30.4% | -9.65% | 10.9% | 8.1% | -5.7% |
| COC(=O)C1=C(C(=O)OC)C(C)(C)N=N1 | 14.2% | 6.65% | 12.7% | -1.65% | 16.1% | 3.45% |

| SMILES | growth inhibition [1] | growth inhibition [2] | growth inhibition [3] | growth inhibition [4] | growth inhibition [5] | growth inhibition [6] |
| --- | --- | --- | --- | --- | --- | --- |
| c1ccc(-c2c3ccccc3c(-c3ccccc3)c3ccccc23)cc1 | 6.2% | 5.95% | 6.7% | -3.75% | 2.4% | 19.7% |
| CCOC(=O)c1ccc(N=Cc2cccs2)cc1 | -1.9% | 28.4% | 17.1% | 9.5% | 0% | 17.4% |
| CC(=O)Cn1c(=O)oc2ccccc2c1=O | 22.6% | -9% | -10.7% | 49.5% | 17.9% | 10.1% |
| NC1C2C3C=CC(C3)C12 (stereo not drawn) | 12.5% | -3.85% | -5.75% | -28.9% | -5.2% | 8.95% |
| CC(=O)CC(=O)Nc1cccc(C)n1 | -0.4% | -9.95% | -14.3% | 3.8% | 6.25% | 7.25% |
| O=C(O)C(Br)C(Br)C(=O)Nc1cccc(C(F)(F)F)c1 (stereo not drawn) | 17.4% | -5.55% | 14.9% | 0.6% | -2.15% | 24.4% |
| Nc1ccc(F)c(F)c1 | 4.3% | -6.65% | 14.2% | -20% | 2.65% | 13.8% |
| ClC(Cl)C1OCCOCCO1 | -16.1% | -9.65% | -9.9% | -57.8% | -0.35% | -5.8% |
| CC(=O)CC(C)(C)NC(=S)Nc1ccc(O)cc1 | 99.7% (active) | 99.5% (active) | 99.8% (active) | 98.8% (active) | 99.8% (active) | 99.8% (active) |
| Cc1cc2c(=O)[nH]cnc2[nH]1 | -5.6% | -1.35% | -16.7% | 4.45% | 13.8% | -1.15% |
| Cn1c(=O)c2c3ccccc3c(C(=O)c3ccccc3)n2c2ccccc21 | 38.4% | 4.1% | 27.4% | 25.9% | -1.25% | 34.4% |
| CCOC(=O)C(=O)/C(=C/N1CCNC1=S)C(=O)OCC | -28.6% | -9.05% | -26.8% | 32.4% | -4.35% | -25.9% |
| CC(=O)CC(C)(C)NNS(=O)(=O)c1ccc(C)cc1 | 7.8% | -0.65% | -4.1% | -20.9% | 5.35% | -13.6% |
| CCCCCCCCCCCCCCCCCCC1=C(O)C(=O)C=C(OC)C1=O | 18.2% | -6.5% | -3.05% | -2.4% | 4.4% | 8.75% |
| CC(=O)OC(C)(C)[C@@H]1CC[C@H](C)C2=C(C1)[C@@H](C)CC2 | -13.8% | -30.9% | -23.9% | 2.05% | -16.1% | -16.1% |
| Cc1ccccc1-[n+]1noc(N)n1 | 4.75% | 0.45% | -14.6% | 3.85% | -0.7% | 12.6% |
| O=C(COc1ccccc1[N+](=O)[O-])Nc1cccnc1 | -18.9% | -10.8% | -12.3% | -9.25% | -3.25% | 8.25% |
| COc1cc([N+](=O)[O-])c2ncccc2c1OC | 5.55% | -11.1% | -22.1% | -20.2% | 0.45% | 68.2% |
| Nc1nnc2nc(CC(=O)c3ccccc3)c(CC(=O)c3ccccc3)nn12 | -5.4% | -2.9% | 3% | 32.6% | -29% | 16.2% |
